Screens deposited in PubChem BioAssay by NMMLSC.
Compounds with a hit are over-represented: about 1.8% of the library has one in this group of screens.
RPL19A TOR yeast – RPL19A-GFP expression modulators in yeast, primary screen, cell-based, S. cerevisiae, multiplex flow cytometry, MLPCN | S. cerevisiae RPL19A-GFP strain, 3 h; active compounds read low | percent response vs DMSO, % at 10 µM | 330,000 compounds, 0.3% hits | AID 2025, 2009;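 active = percent response vs DMSO below 50%; inconclusive = fewer than 70 events counted for the yeast strain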;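 note: median channel GFP fluorescence of the barcoded RPL19A-GFP strain; ratio of sample median GFP to plate DMSO average so 100% = DMSO; lower means less RPL19A-GFP as with rapamycin TOR inhibition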
Myeloid diff MLP – induction of myeloid progenitor differentiation, primary screen, cell-based, flow cytometry, MLPCN library; calls only at 10 µM; 360,000 compounds, 1% hits; ER-HoxA9 myeloid progenitors, lysozyme-GFP differentiation;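 active = normalized GFP-positive differentiation at or above the plate's own cutoff, the solvent-only control mean plus 3 SD; inconclusive = no clear call, values can overlap the other calls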;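 note: cells exposed to compound for four days before flow analysis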
AGP1 TOR yeast – modulators of AGP1-GFP expression in yeast TOR pathway, primary screen, cell-based, multiplex flow cytometry, S. cerevisiae, MLPCN library. 3 h; GFP as percent of DMSO wells. GFP response vs DMSO, % at 10 µM. 320,000 compounds, 0.02% hits. AID 2066, 2009;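 active = GFP response relative to DMSO above a set limit, near screen average plus 3 SD, cut at about 150% in these data; inconclusive = fewer than 70 cells counted for the yeast strain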;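 note: median GFP channel fluorescence of the gated AGP1 strain per well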
MEP2 TOR yeast – modulators of MEP2-GFP levels in yeast, primary screen, S. cerevisiae, multiplex flow cytometry, MLPCN library; 330,000 compounds, 0.51% hits; GFP response vs DMSO, % at 10 µM; S. cerevisiae MEP2-GFP strain, 3 h; 100% = DMSO control level;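 active = GFP response versus DMSO above a set limit, roughly screen mean plus 3 SD, cut at about 180% in these data; inconclusive = fewer than 70 cells counted for a yeast strain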;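 note: median GFP fluorescence of the barcode-gated MEP2-GFP cells per well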
CIT2-GFP yeast – modulators of CIT2-GFP expression in yeast, primary screen, S. cerevisiae, GFP fusion, multiplex flow cytometry, MLPCN library; S. cerevisiae CIT2-GFP strain, 3 h; 100 means same as DMSO wells; GFP response vs DMSO, % at 10 µM; 320,000 compounds, 0.065% hits;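 active = GFP response relative to DMSO above a set limit, near the screen mean plus 3 SD, cut at about 150% in these data; inconclusive = Fewer than 70 cells measured for a yeast strain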;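 note: ratio of well median GFP fluorescence to mean of DMSO wells on the plate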
LAP4-GFP MLPCN – modulators of LAP4-GFP expression in yeast, primary screen, S. cerevisiae, multiplex flow cytometry, MLPCN library. 3 h; median GFP as percent of DMSO wells. 320,000 compounds, 0.34% hits. GFP response vs DMSO, % at 10 µM;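 active = GFP response vs DMSO above a set limit, about the screen mean plus 3 SD, cut at about 150% in these data; inconclusive = under 70 cell events counted for the yeast strain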
LAP4-GFP pick2 – LAP4-GFP expression modulators in yeast, confirmation, cell-based, second cherry pick, flow cytometry; S. cerevisiae LAP4-GFP strain, 3 h; GFP response vs DMSO, % at 10 µM; 590 compounds, 20% hits; shares compounds with LAP4-GFP MLPCN; AID 2621, 2010;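 active = GFP signal as percent of the solvent control above about 150%, meaning raised reporter expression, limit read from the data; inconclusive = fewer than 70 cells counted in the well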;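 note: ratio of well median GFP fluorescence to plate DMSO mean so 100% = DMSO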
MEP2 cherry2 – modulators of MEP2-GFP levels in yeast, confirmation, S. cerevisiae, flow cytometry GFP, second cherry picks; shares compounds with LAP4-GFP MLPCN; S. cerevisiae MEP2-GFP strain, 3 h; GFP response vs DMSO, % at 10 µM; 590 compounds, 10% hits; AID 2622, 2010;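 active = GFP signal above 150% of the solvent control wells, that is a rise of more than half; inconclusive = fewer than 70 yeast cells counted in the well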;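 note: median channel GFP fluorescence of all gated yeast cells per well; ratio of median GFP to plate DMSO average so 100% = DMSO level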
RPL19A GFP CP2 – RPL19A-GFP modulators in TOR pathway yeast, confirmation, cell-based, S. cerevisiae, flow cytometry, second cherry pick. shares compounds with LAP4-GFP MLPCN. S. cerevisiae RPL19A-GFP strain, 3 h; active compounds read low; 100% means same as DMSO wells. GFP response vs DMSO, % at 10 µM. 590 compounds, 3% hits. AID 2623, 2010;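 active = under 65% GFP response relative to DMSO; inconclusive = yeast strain with under 70 measured events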;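 note: median GFP channel fluorescence per well over the all cells gate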
CIT2 GFP CP2 – modulators of CIT2-GFP expression in yeast, confirmation, flow cytometry, second cherry pick, single plex | shares compounds with LAP4-GFP MLPCN | S. cerevisiae CIT2-GFP strain, 3 h; DMSO control wells read 100% | GFP response vs DMSO, % at 10 µM | 590 compounds, 8% hits;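 active = GFP response vs DMSO above about 150%, limit read from the data; inconclusive = fewer than 70 events counted for a yeast strain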;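 note: median green fluorescence per well over all gated yeast cells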
AGP1 GFP CP2 – AGP1-GFP expression modulators, hit retest, confirmation, cell-based, flow cytometry, S. cerevisiae, cherry pick set 2; shares compounds with LAP4-GFP MLPCN; S. cerevisiae AGP1-GFP strain, 3 h; percent response vs DMSO, % at 10 µM; 590 tested, under 10 active;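 active = over 150 percent of DMSO response; inconclusive = yeast strain measured with under 70 events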;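 note: median GFP channel fluorescence over all cells without mother daughter split; sample median GFP divided by mean DMSO control so 100% equals DMSO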
Yeast autofluor – compound autofluorescence in yeast s288c, dose response, artefact control for yeast TOR pathway GFP screen, s288c strain. shares compounds with LAP4-GFP MLPCN. S. cerevisiae s288c, 520 nm autofluorescence, flow cytometry, 3 h; active compounds read high; zero means same as solvent-only cells. fluorescence change (kMESF span) at 33 µM. 610 tested, under 10 active;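 active = fluorescence span over the dose series, or activity score, above about 33, limit read from the data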
Yeast autofl DR – autofluorescence of compounds in yeast s288c, dose response, artefact control for yeast TOR pathway GFP screen, primary hits, KU SAR, s288c parental; 110 tested, under 10 active; shares compounds with LAP4-GFP MLPCN; S. cerevisiae s288c parental, compound autofluorescence, flow cytometry, 3 h; fluorescence change (span) at 33 µM;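 active = fluorescence change span, or the activity score built from it, above 25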
TORC1 bypass gr – wild-type yeast growth inhibition sparing TORC1 bypass cells, mechanism study for yeast TOR pathway GFP screen, BY4741 wild type, TORC1 bypass strain | shares compounds with LAP4-GFP MLPCN | S. cerevisiae BY4741 spot growth rating, 48-72 h; active compounds read low | growth rating (0-3) at 30 µM | 120 tested, under 10 active | AID 504456, 2011;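 active = growth rating at most 1 for wild type yeast while the TORC1 bypass strain still grows fully, rated 3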
The depositor's hits bear a star; i = inactive; ? = inconclusive; · = no result shown; + = active, no number; [ ] = remark or other dose.

SMILES	RPL19A TOR yeast	Myeloid diff MLP	AGP1 TOR yeast	MEP2 TOR yeast	CIT2-GFP yeast	LAP4-GFP MLPCN	Yeast autofluor	others
Nc1nc(C2CC2)c(Sc2sc(N)nc2C2CC2)s1	106.2	i	117.8	101.0	108.1	112.5	·
COC(=O)c1ccc(S(=O)(=O)N2CCOCC2)o1	92.8	i	115.3	112.0	159.0*[may fluoresce green]	105.2	·
CN1C(=O)/C(=N\OC(=O)c2cccc3ccccc23)c2ccccc21	92.2	i	74.9	106.1	82.5	207.4*	0.4
COc1ccc(C2=CC(=O)N(Nc3ccccc3)C2=O)cc1	76.8	i	99.9	92.0	69.6	231.8*	1.63
COc1ccc(Cl)cc1S(=O)(=O)NCc1ccncc1	102.6	i	110.5	104.8	107.2	122.0	·
CN(C)c1ccc(-c2ccnc3c2CC(C)(C(=O)NCCC(F)(F)F)O3)cc1 (stereo unspecified)	·	i	·	·	·	·	·
CC(C(=O)Nc1ccccc1C(=O)O)n1c(C(F)(F)F)nc2ccccc21 (stereo unspecified)	101.1	i	107.4	100.3	105.5	96.8	·
CCOc1cc2c(C#N)c(N(CC)CC)nc(N)c2c(N)n1	94.8	i	70.1	89.3	66.6	153.4*	·	LAP4-GFP pick2=101.2;MEP2 cherry2=99.6;RPL19A GFP CP2=98.7;CIT2 GFP CP2=100.1;AGP1 GFP CP2=97.4
CC(=O)C1CN(S(=O)(=O)c2ccc(C)cc2)C(c2ccccc2)CC1C (stereo unspecified)	·	i	·	·	·	·	·
O=C(Nc1nc(-c2nc3ccccc3s2)cs1)C1CC1	96.3	i	94.7	98.5	83.6	119.9	·
CC(Oc1cc2oc(=O)c3c(c2cc1Cl)CCC3)C(=O)NCCN1CCOCC1 (stereo unspecified)	58.2	i	23.8	142.3	108.3	89.9	-0.1	LAP4-GFP pick2=99.0;MEP2 cherry2=106.5;RPL19A GFP CP2=100.9;CIT2 GFP CP2=105.2;AGP1 GFP CP2=103.3
Cc1ccc(NN2C(=O)C=C(c3ccc(Cl)cc3)C2=O)cc1	53.9	i	73.7	98.2	77.8	202.8*	1.92
CCOC(=O)c1c(C)[nH]c(C)c1C(=O)COC(=O)/C=C/c1cccc(F)c1	124.0	i	121.2	309.4*	231.4*	245.7*	·	LAP4-GFP pick2=104.2;MEP2 cherry2=115.3;RPL19A GFP CP2=98.0;CIT2 GFP CP2=112.6;AGP1 GFP CP2=95.5
COCCNC(=O)c1cn(C)c2ccc(S(=O)(=O)N(C)C3CCCCC3)cc2c1=O	99.7	i	104.0	98.7	99.8	105.6	·
O=[N+]([O-])c1ccc(S(=O)(=O)c2ccccc2)nc1	70.5	?	93.8	125.1	91.8	177.2*	0.4
COc1ccc(NC(=O)CSc2nnnn2-c2ccc(F)cc2)cc1	104.6	i	106.5	101.7	104.0	92.0	·
OCc1ccccc1CNCc1ccccc1	100.6	i	105.5	102.7	102.2	99.5	·
O=C1ON=C(c2ccc(Cl)cc2)/C1=C/c1ccc(O)cc1	88.9	·	77.8	85.9	95.7	161.1*	0.7
O=c1oc(Cl)c(Cl)c2ccccc12	98.9	i	82.0	101.7	77.5	191.5*	·	LAP4-GFP pick2=120.2;MEP2 cherry2=106.5;RPL19A GFP CP2=103.4;CIT2 GFP CP2=102.9;AGP1 GFP CP2=100.8
C(=N\Nc1nc2ccccc2[nH]1)/c1ccc2c(c1)OCO2	·	i	·	·	·	·	·
N#C/C(=C\c1cc(Br)ccc1F)C(=O)NC1CC1	98.4	i	98.1	93.7	74.4	156.0*	0.51	LAP4-GFP pick2=155.8*;MEP2 cherry2=111.5;RPL19A GFP CP2=94.8;CIT2 GFP CP2=122.1;AGP1 GFP CP2=101.6
O=C(Nc1nc2ccccc2s1)C1CCCO1 (stereo unspecified)	97.3	i	100.6	107.9	90.1	108.1	·
O=C1C=C(c2ccccc2)C(=O)N1Nc1ccccc1	47.7*	i	66.7	100.3	74.4	117.5	-0.1
C#CCOCCOCCOCCNc1nc(N2CCN(C(=O)CCCCCCCCCCNC(=O)[C@H](CCCCN)n3cc(CCO)nn3)CC2)nc(N2CCN(C(=O)CCCCCCCCCCNC(=O)[C@H](CCCN=C(N)N)n3cc(C[C@@H](C)CC)nn3)CC2)n1	70.8	i	89.4	100.4	74.8	200.7*	-0.2	LAP4-GFP pick2=123.2;MEP2 cherry2=174.7*;RPL19A GFP CP2=90.1;CIT2 GFP CP2=108.5;AGP1 GFP CP2=111.6
Cc1cc2c(C)nc3ccccc3c2o1	64.4	i	26.6	170.4	102.4	91.7	·	LAP4-GFP pick2=94.2;MEP2 cherry2=92.6;RPL19A GFP CP2=102.7;CIT2 GFP CP2=107.1;AGP1 GFP CP2=97.8
CC(=O)c1cccc(NC(=O)COc2ccccc2)c1	102.1	i	94.5	106.5	102.7	105.9	·
COc1ccc(S(=O)(=O)Nc2cccc(-n3cnnn3)c2)cc1	98.1	i	103.6	104.8	102.7	106.3	·
Cc1ccc(/C=N/Nc2ccc(F)cc2F)s1	95.9	i	96.8	92.3	110.8	92.3	·
